Laboratory results: PubChem BioAssay AID848 (Columbia University Molecular Screening Center, 2007)
The campaign covered roughly 93,000 compounds. About 160 (0.17%) were called active. The list comes from a sample in which actives are over-represented; it also holds similar structures and randomly drawn compounds. A number with no mark means an inactive call.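 Rule for the calls: active = cell count reduction exceeding the screen mean by over 5 SD, scaled to untreated wells per plate (cut at about 78% in these data); inactive = the rest.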

Test: cytotoxicity in TNFa-stimulated HUVEC, primary screen, cytotoxicity control for VCAM1 expression modulator project, imaging, Hoechst nuclei count (AID 848);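 note: cells counted after 24 h of TNF alpha exposure following the 1 h pretreatment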
Conditions: HUVEC TNFalpha-stimulated, at 2 µM, active compounds read high

Compound | cell count reduction [%]
Cc1ccc(S(=O)(=O)N(CC(=O)N2CCc3ccccc3C2)c2cccc(Cl)c2)cc1 | 0
Cc1cc(=O)oc2cc(OC(C)C(=O)Nc3ccc(N4CCOCC4)cc3)ccc12 (stereo not given) | -7.6
CCC(c1nnnn1C(C)(C)C)N(Cc1cc2cccc(C)c2n2nnnc12)C1CCCC1 (stereo not given) | -17
Cc1ccc(C)c(NC(=O)C2Cc3ccccc3CN2C(=O)OCc2ccccc2)c1 (stereo not given) | -19.8
CC(Oc1ccc(-c2ccccc2)c(F)c1)c1ccn(S(=O)(=O)c2cccc3ccccc23)n1 (stereo not given) | -7.1
Cc1ccc(NC(=S)NC(=O)c2ccc(-c3ccccc3)cc2)c(C)c1 | -14.1
Cc1ccc(/C=N/NC(=O)c2sccc2OCc2ccc(F)cc2)cc1 | -8.8
O=C(CCCN1C(=O)c2ccccc2C1=O)Oc1ccc(Cl)cc1 | -17.1
Cc1nn(Cc2ccccc2Cl)c(C)c1NC(=O)Cn1nc([N+](=O)[O-])c(Cl)c1C | 10.2
COc1cccc2cc(C(=O)N3CCN(C(=O)c4ccccc4)CC3)c(=O)oc12 | -19.2
COc1ccc(C(=O)NC(=S)Nc2ccccc2N2CCN(S(C)(=O)=O)CC2)cc1OC | -26.7
Cc1cc(C)c2nc(NC(=O)c3ccc4c(c3)OCO4)sc2c1 | -4.3
CCOC(=O)c1nc(C)n(-c2ccc(Cl)cc2Cl)n1 | -3.8
COc1ccc(/C=C(\NC(=O)c2ccc(OC)c(OC)c2)C(=O)NCCc2c[nH]c3ccccc23)cc1 | -3.8
O=C(Cc1ccc(S(=O)(=O)N2CCOCC2)s1)NCCC(c1ccccc1)c1ccccc1 | -20.2
Cc1ccc(C2CC2C(=O)NN)cc1 (stereo not given) | -10.3
CCC(C)n1c(-c2cc(OC)c(OC)c(OC)c2)nc2nc3ccccc3nc21 (stereo not given) | 5.6
O=C(CCl)NNc1cccc(Cl)n1 | -9
CC(C)(CCl)C(=O)Nc1ccc(Sc2ccc(F)cc2)cc1 | -6.3
CCn1c2ccccc2c2cc(NC(=S)N3CCOCC3)ccc21 | -4
